SIRT5 inh = SIRT5 desuccinylase inhibitors, primary screen, biochemical, fluorescence imaging, single point, set 5 | NAD-dependent protein deacylase sirtuin-5, mitochondrial (Homo sapiens), Q9NXA8 | Purified SirT5, succinyl-peptide AMC, trypsin-coupled fluorescence | hit rate 1.1% among 330,000 | inhibition, % at 15 µM; in the data active means inhibition above about 15%
UBC9 SUMO inh = inhibitors of in vitro SUMOylation cascade, primary screen, biochemical, HTRF, uHTS; SUMO-conjugating enzyme UBC9 (Homo sapiens), P63279; HTRF SUMOylation assay, SAE1/SAE2 + UBC9; inhibition, % at 35 µM; hit rate 0.36% among 290,000; AID 2006, 2009; in the data active means inhibition above about 50%, passing the limit was not always enough
Target sequence (P63279 whole entry, looked up): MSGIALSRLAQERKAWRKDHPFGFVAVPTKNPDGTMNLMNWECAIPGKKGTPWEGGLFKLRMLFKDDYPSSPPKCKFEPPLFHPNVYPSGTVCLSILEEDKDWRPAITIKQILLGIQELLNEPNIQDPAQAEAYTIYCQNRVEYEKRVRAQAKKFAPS
Casp6 inh = human caspase-6 inhibitors, primary screen, biochemical, VEID-R110 fluorescence, single point, set 2 | inhibition, % at 12.5 µM | purified caspase-6, Z-VEID-R110 cleavage fluorescence | AID 686996, 2013 | hit rate 0.53% among 350,000 | P55212;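 active means mean inhibition across replicates at least about 35%, with every replicate also reaching that limit, limit read from the data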;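 further: 0% = median of neutral control wells and 100% = no fluorescence left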
Target sequence (P55212 24-179 limits assumed): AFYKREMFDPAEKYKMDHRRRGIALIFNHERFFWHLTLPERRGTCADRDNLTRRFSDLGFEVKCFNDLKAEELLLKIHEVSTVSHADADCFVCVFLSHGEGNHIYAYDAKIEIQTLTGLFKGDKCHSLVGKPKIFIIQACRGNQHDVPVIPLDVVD
Target sequence (P55212 194-293 limits assumed): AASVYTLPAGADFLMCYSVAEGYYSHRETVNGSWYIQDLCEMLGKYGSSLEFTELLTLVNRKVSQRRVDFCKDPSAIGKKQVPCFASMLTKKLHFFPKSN
NSD2 inh = NSD2 histone methyltransferase inhibitors, primary screen, biochemical, AlphaScreen, single concentration, set 2; Histone-lysine N-methyltransferase NSD2 (Homo sapiens), O96028; NSD2 peptide methylation, 120 min; inhibition, % at 12.5 µM; hit rate 0.54% among 310,000; AID 743445, 2014; in the data active means inhibition above about 50%
* hit, by the source's call; / = no result given; ! = a repeat was not active. Rows were chosen to be rich in hits. Some 1.6% of all compounds tested hit in one or more screens of this group.

SMILES | SIRT5 inh | UBC9 SUMO inh | Casp6 inh | NSD2 inh
C[C@@H]1CN([C@H](C)CO)S(=O)(=O)c2ccc(/C=C/c3ccccc3)cc2O[C@H]1CN(C)C(=O)NC1CCCC1 | 15* | / | -1 | /
C[C@@H]1CN([C@H](C)CO)C(=O)c2c(c3ccccc3n2C)-c2ccccc2CO[C@H]1CN(C)Cc1cccc2c1OCCCO2 | 23* | / | -1 | /
O=C(COc1ccc2c(c1)OCO2)Nc1ccc(Cl)cn1 | 26* | 1 | 0 | -3
COc1ccccc1NS(=O)(=O)c1cccc(C(=O)NC2CCN(Cc3ccccc3)CC2)c1 | / | / | / | -6
C[C@H](CO)N1C[C@H](C)[C@H](CN(C)C(=O)CCCN(C)C)OCCCC[C@H](C)Oc2ccc(NC(=O)NC3CCCCC3)cc2C1=O | -2 | / | -2 | /
COC(=O)[C@H](Cc1c[nH]c2ccccc12)NCc1cccc(B(O)O)c1 | 26* | / | 1 | /
CO[C@@H]1CC[C@@H]2CCN(C)C(=O)C[C@@H](c3ccccc3)CN(C)C(=O)c3cccc(C#N)c3OC[C@H]1O2 | -1 | / | -5 | /
C[C@H]1CN([C@@H](C)CO)S(=O)(=O)c2ccc(/C=C/c3ccccc3)cc2O[C@H]1CN(C)Cc1ccccc1 | 22* | / | 0 | /
NS(=O)(=O)c1ccc2c(c1)C(=NO)c1cc(S(N)(=O)=O)ccc1-2 | 0 | 10 | 2 | -2
COc1ccc(N2CCN(CC(=O)Nc3cccc(S(=O)(=O)N4CCOCC4)c3)CC2)cc1 | 15* | -9 | 4 | 1
CC1CCN(C(=O)c2[nH]cnc2C(=O)NCc2ccc(CNC(=O)OC(C)(C)C)cc2)CC1 | 17* | / | -1 | /
CC1=NN(c2ccc(Cl)c(C(=O)O)c2)C(=O)C1 | -2 | 90* | 82* | 9
CC1=CCC(C(=O)O)C(C(=O)NC2CCCCC2)C1 (stereo unspecified) | -6 | 18 | 41* | 5
CC(C)NC(=O)Nc1ccc2c(c1)C(=O)N([C@@H](C)CO)C[C@H](C)[C@@H](CN(C)C)OCCCC[C@H](C)O2 | 4 | / | -5 | /
Cc1ccc(S(=O)(=O)Nc2ccc3c(c2)C(=O)N([C@H](C)CO)C[C@@H](C)[C@H](CN(C)Cc2ccc(C(F)(F)F)cc2)OCCCC[C@H](C)O3)cc1 | 13 | / | 8 | /
C[C@H](CO)N1C[C@H](C)[C@H](CN(C)Cc2ccncc2)Oc2ncc(C#CCN(C)C)cc2C1=O | 41*! | / | -1 | /
NC(=O)[C@@H]1[C@H]2C(=O)O[C@H](c3ccccc3)[C@H](c3ccccc3)N2[C@H](c2ccccc2OCCO)[C@@]12C(=O)Nc1ccccc12 | 10 | / | 0 | /
Cc1cc(C(=O)NNC(=O)/C=C/c2ccccc2Cl)c(C)o1 | 2 | 0 | -7 | -3
N=C1S/C(=C\c2cccc3ccccc23)C(=O)N1c1ccc(F)cc1 | / | 63* | / | -1
CCCNC(=O)N(C)C[C@@H]1Oc2ncc(-c3ccncc3)cc2C(=O)N([C@@H](C)CO)C[C@H]1C | -1 | / | 0 | /
COc1cc(-c2nnc3sc(C4CCCCC4)nn23)cc(OC)c1OC | / | -4 | / | /
Cc1ccc(S(=O)(=O)N(C)C[C@@H]2Oc3cc(C#Cc4ccccc4)ccc3S(=O)(=O)N([C@@H](C)CO)C[C@@H]2C)cc1 | 5 | / | 39* | /
O=C1C(Cl)=C(NC(=O)c2ccccc2)C(=O)C(Cl)=C1NC(=O)c1ccccc1 | -2 | 51* | 9 | 4
COc1ccc(NC(=O)Cn2c(=O)oc3cc(S(=O)(=O)N4CCCC4)ccc32)cc1 | -2 | 8 | 5 | /
C[C@H](CO)N1C[C@H](C)[C@@H](CN(C)Cc2ccc(C(F)(F)F)cc2)Oc2ccc(NS(C)(=O)=O)cc2C1=O | 4 | / | -1 | /
SMILES | SIRT5 inh | UBC9 SUMO inh | Casp6 inh | NSD2 inh
Nn1c(COc2ccccc2F)nnc1SCC(=O)NC1CCCC1 | 2 | 18 | -4 | -2
C[C@@H]1CN([C@H](C)CO)C(=O)c2cccc(NC(=O)Nc3ccc4c(c3)OCO4)c2O[C@@H]1CN(C)C(=O)NC1CCCCC1 | 11 | / | 0 | /
O=C(CC1CC1)Nc1ccc2c(c1)[C@H]1C[C@@H](CC(=O)NC3CCCC3)O[C@@H](CO)[C@H]1O2 | -5 | / | -2 | /
C[C@H]1CN([C@@H](C)CO)C(=O)Cc2cc(NC(=O)CCCCCC(=O)Nc3ccccc3N)ccc2O[C@@H]1CN(C)Cc1ccc(Oc2ccccc2)cc1 | 29* | / | -4 | /
COc1ccc(NC(=O)Nc2ccc3c(c2)C(=O)N([C@H](C)CO)C[C@H](C)[C@@H](CN(C)Cc2ccc(-c4ccccc4)cc2)O3)cc1 | 10 | / | 2 | /
CC1CCCN(CCCN2C(=O)C3C(C(=O)Nc4ccc(Cl)cc4)C4C=CC3(O4)C2C(=O)NC2CCCCC2)C1 (stereo unspecified) | -3 | 6 | -9 | 21
CCOc1cc(C(=O)OCc2cccc(OC)c2OC)ccc1OCC(=O)N1CCOCC1 | 16* | / | 0 | 0
CNC[C@@H]1Oc2ccc(NC(=O)Nc3cccc4ccccc34)cc2CC(=O)N([C@@H](C)CO)C[C@@H]1C | 1 | / | -2 | /
O=C1CN(S(=O)(=O)Cc2ccccc2)C[C@H]2[C@@H](c3ccc(C#CCC4CCCC4)cc3)[C@@H](CO)N12 | 16* | / | 1 | /
Cc1ccc(S(=O)(=O)c2c(N)n(CCCN(C)C)c3nc4ccccc4nc23)cc1 | -35 | 27 | 6 | -7
C[C@@H]1CN([C@@H](C)CO)C(=O)c2cc(NC(=O)CCN3CCOCC3)ccc2O[C@@H]1CN(C)S(=O)(=O)c1cccs1 | 3 | / | 1 | /
C[C@@H]1CN([C@H](C)CO)C(=O)c2cc(-c3cccc(F)c3)cnc2O[C@@H]1CN(C)Cc1cccnc1 | -8 | / | -2 | /
C[C@H]1CN([C@@H](C)CO)C(=O)CCCn2cc(nn2)CO[C@H]1CN(C)Cc1ccccc1 | 25* | / | -4 | /
Cc1ccc(O)c(NC(=O)Cc2cccc3ccccc23)c1 | / | / | / | -1
COc1cc(NC(=O)c2cccnc2)c(Cl)cc1NC(=O)c1ccccc1 | -1 | 15 | 64* | -1
O=C(Cc1ccc(Cl)cc1)Nc1ccc(CN2CCCCC2)cc1 | 80* | 13 | 0 | 0
CCCC#Cc1ccc([C@@H]2[C@H]3CN(S(=O)(=O)c4ccccc4C)CC(=O)N3[C@H]2CO)cc1 | 9 | / | 2 | /
C[C@@H]1CCCCO[C@@H](CN(C)Cc2ccc(Cl)c(Cl)c2)[C@@H](C)CN([C@H](C)CO)C(=O)c2cc(NC(=O)CCCCCC(=O)Nc3ccccc3N)ccc2O1 | 24* | / | 1 | /
CCOc1ccc(S(=O)(=O)Nc2cc(SCC(=O)O)c(O)c3ccccc23)cc1 | 1 | 75* | 88* | /

From PubChem BioAssay
